# Measured values reported in PubChem BioAssay (Tox21).
# Values joined by “and” are separate entries in the source; they are usually repeats but may differ in a detail not shown here. Equal values may be shown once. Inconclusive results are not listed. A call without a number means that no potency is given here. Values without a mark were called inactive. Active and inactive are the calls of the source. Calls follow the shape of the full dose curve.
# Assay: qHTS assay for small molecule agonists of the antioxidant response element (ARE) signaling pathway - cell viability counter screen (AID 743203); also: nearly all actives have a fitted effect of over 55% in size
# Conditions: ARE-bla HepG2 viability, CellTiter-Glo luminescence, 16 h; series mostly up to 73.3 µM; viability change, negative = cytotoxic: at the top concentration
# Source text: National Center for Advancing Translational Sciences [NCATS]
# NIH Chemical Genomics Center [NCGC]
# U.S. Environmental Protection Agency [EPA]
# National Institutes of Environmental Health Sciences [NIEHS]
# National Toxicology Program [NTP]
# U.S. Food and Drug Administration [FDA]
# Oxidative stress has been implicated in the pathogenesis of a variety of diseases ranging from cancer to neurodegeneration. The antioxidant response element (ARE) signaling pathway plays an important role in the amelioration of oxidative stress. The CellSensor ARE-bla HepG2 cell line (Invitrogen) can be used for analyzing the Nrf2/antioxidant response signaling pathway. Nrf2 (NF-E2-related factor 2) and Nrf1 are transcription factors that bind to AREs and activate these genes. The CellSensor ARE-bla Hep G2 cell line contains a beta-lactamase reporter gene under control of the Antioxidant Response Element (ARE) stably integrated into HepG2 cells. The activation of the report gene under culture conditions can be detected by fluorescence intensity. This cell line has been used to screen the Tox21 10K compound library to identify agonists that induce oxidative stress. The cytotoxicity of the Tox21 compound library against the ARE-bla cell line was tested in parallel by measuring the cell viability using CellTiter-Glo assay (Promega, Madison, WI) in the same wells.
# Tox21 Assay Protocol Summary:
# ARE-bla HepG2 cells were dispensed at 2,000 cells/5 ul/well in 1536-well white wall/solid bottom plates using a Multidrop Combi (ThermoFisher Scientific, Waltham, MA) dispenser. After the assay plates were incubated at 37C/5% CO2 for 5 hrs, 23 nL of compounds dissolved in DMSO, positive controls or DMSO only was transferred to the assay plate by a pintool work station (Kalypsys, San Diego, CA). The plates were incubated at 37C/5% CO2 for 16 hrs, followed by addition of 4 ul/well of CellTiter-Glo reagent into the assay plates using a Flying Reagent Dispenser (Aurora Discovery, San Diego, CA). After 30 min incubation at room temperature, the luminescence intensity in the assay plates was measured using a ViewLux (PerkinElmer, Shelton, CT) plate reader.
# Potency is read from the fitted curve at half-maximal effect.
SMILES,Potency,"viability change, negative = cytotoxic"
c1cc(N(CC2CO2)CC2CO2)ccc1OCC1CO1 (stereo not given),inactive,
CN(C)c1nc(N(C)C)nc(N(C)C)n1,inactive,
CCCCC(CC)COCC1CO1 (stereo not given),inactive,
NNc1ccc(C(=O)O)cc1,inactive,
c1ccncc1,inactive,
COc1ccc(C(=O)CC(=O)c2ccc(C(C)(C)C)cc2)cc1,inactive,
Nc1ccccc1N,,10.2% [at 94.8 µM]
OC[C@H]1O[C@@H]2O[C@H]3[C@H](O)[C@@H](O)[C@@H](O[C@H]4[C@H](O)[C@@H](O)[C@@H](O[C@H]5[C@H](O)[C@@H](O)[C@@H](O[C@H]6[C@H](O)[C@@H](O)[C@@H](O[C@H]7[C@H](O)[C@@H](O)[C@@H](O[C@H]8[C@H](O)[C@@H](O)[C@@H](O[C@H]1[C@H](O)[C@H]2O)O[C@@H]8CO)O[C@@H]7CO)O[C@@H]6CO)O[C@@H]5CO)O[C@@H]4CO)O[C@@H]3CO,inactive,
CCC(C)CO (stereo not given),,-7.63% [at 94.8 µM]
Brc1cc(Oc2cc(Br)c(Br)c(Br)c2Br)c(Br)c(Br)c1Br,inactive,
COc1cccc2c1C(=O)c1c(O)c3c(c(O)c1C2=O)C[C@@](O)(C(=O)CO)C[C@@H]3O[C@H]1C[C@H](N)[C@H](O)[C@H](C)O1,13.7 µM (active) and 5.31 µM (active),
CCOC(=O)C(C#N)=C(c1ccccc1)c1ccccc1,inactive,
O=C(/C=C/C=C/c1ccc2c(c1)OCO2)N1CCCCC1,,-0.212%
Cc1ccc(C(=O)c2cc(O)c(O)c([N+](=O)[O-])c2)cc1,9.69 µM (active),
CN(C)CCC=C1c2ccccc2CCc2ccccc21,,-20.2%
COc1cc([C@@H]2c3cc4c(cc3[C@H](O)[C@H]3COC(=O)[C@H]23)OCO4)cc(OC)c1OC,inactive,
CC(=O)C1(C)CC2=C(CCCC2(C)C)CC1C (stereo not given),inactive,
CC(=O)c1ccccn1,inactive,
O=Cc1ccccc1O,inactive,
CC(C)OB(OC(C)C)OC(C)C,inactive,

SMILES,Potency,"viability change, negative = cytotoxic"
CCCCNS(=O)(=O)c1ccccc1,inactive,
O=C(COc1ccc(Cl)cc1)N1CCN(Cc2ccc3c(c2)OCO3)CC1,,-8.57%
Cc1c(OCC(F)(F)F)ccnc1CS(=O)c1nc2ccccc2[nH]1 (stereo not given),inactive,
c1ccc(Nc2ccccc2)cc1,inactive,
OCCO,inactive,
O=C=Nc1ccc(Cc2ccc(N=C=O)cc2)cc1,inactive,
COC(=O)CCC(=O)OC,inactive,
S=C(NC1CCCCC1)NC1CCCCC1,inactive,
CN1C(C(=O)Nc2ccccn2)=C(O)c2ccccc2S1(=O)=O,,-8.55%
CCC(C)OC(=O)c1ccc(O)cc1 (stereo not given),inactive,
CCCCOCCOCCO,inactive,
CNCCCC12CCC(c3ccccc31)c1ccccc12,19.3 µM (active),
c1ccc2cc(Nc3ccc(Nc4ccc5ccccc5c4)cc3)ccc2c1,inactive,
O=C(OCc1ccccc1)c1ccccc1O,inactive,
CCCc1c(OCCCCc2nn[nH]n2)ccc(C(C)=O)c1O,inactive,
OC(CCl)CCl,inactive,
Cc1[nH]c(=O)c(C#N)cc1-c1ccncc1,inactive,
C/C=C/C(=O)O,inactive,
CC(C)Oc1ccc2c(=O)c(-c3ccccc3)coc2c1,inactive,
C[Si](C)(C)O[Si](C)(C)C,inactive,
